Only some compounds are listed: those with a hit (about 3.8% of all), similar ones and a draw of the others.
GPR32 ag = qHTS for Agonists of Human Resolvin D1 Receptor DRV1; hit rate 2.5% among 48,000; CHO-K1 GPR32 beta-arrestin PathHunter luminescence, 90 min; zero percent set by DMSO-only wells; activation, % at 76.9 µM; Probable G-protein coupled receptor 32 (Homo sapiens), O75388;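 active means activation of at least 60% and not above a set upper limit, about 1 call in 100 departs from these limits; inconclusive means activation of 40% to 60%, or above that upper limit; inactive means activation under 40%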; further: 0% is about no effect
Target sequence (O75388 whole entry, looked up): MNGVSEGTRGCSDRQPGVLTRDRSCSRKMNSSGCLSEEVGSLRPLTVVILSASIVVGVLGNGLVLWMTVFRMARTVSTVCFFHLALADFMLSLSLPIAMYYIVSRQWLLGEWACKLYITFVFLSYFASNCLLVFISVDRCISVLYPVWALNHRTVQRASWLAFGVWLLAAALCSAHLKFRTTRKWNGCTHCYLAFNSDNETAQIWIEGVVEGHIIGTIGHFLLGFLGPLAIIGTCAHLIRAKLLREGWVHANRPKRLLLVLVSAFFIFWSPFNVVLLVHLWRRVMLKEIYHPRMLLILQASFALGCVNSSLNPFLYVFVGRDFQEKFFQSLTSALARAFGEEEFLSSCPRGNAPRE
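Beta-arrestin recruitment read-out: luminescence from complemented beta-Gal in CHO-K1 GPR32 PathHunter cells, measured 1 h after detection reagent at ambient temperature following 90 min compound exposure at 37 °C; DMSO served as basal (EC0) control.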
FH mod = Identification of activators of human fumarate hydratase by quantitative high-throughput screening. hit rate 0.22% among 54,000. AID 1347055, 2019. Fumarate hydratase, mitochondrial (Homo sapiens), P07954. Potency, µM (series often up to 79.9 µM), for inactives: top-dose activity change, negative = inhibition, actives largely listed as inhibitors. FH coupled MDH/diaphorase resazurin fluorescence, 15 min; further: potency means the concentration at half of the fitted maximal effect; on the % scale 0 is the no-effect control and ±100 the full control effect; the screen sought activators but most active calls are inhibition curves; nearly all actives have a fitted effect of over 45% in size
NTMT1 inh = Primary qHTS for Inhibitors of N-terminal methyltransferase 1 (NTMT1): MTaseGlo Assay; NTMT1 MTase-Glo SAH luminescence, purified enzyme; Potency, µM (doses to about 114 µM), without a hit: at the top dose activity change, negative = inhibition, usual class: inhibitors; hit rate 2.5% among 59,000; AID 1645870, 2021;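 further: potency means the concentration at half of the fitted maximal effect; plate controls were DMSO vehicle for no effect and no enzyme for full effect; nearly all actives have a fitted effect of over 65% in size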
Target sequence (Q9BV86 whole entry, looked up): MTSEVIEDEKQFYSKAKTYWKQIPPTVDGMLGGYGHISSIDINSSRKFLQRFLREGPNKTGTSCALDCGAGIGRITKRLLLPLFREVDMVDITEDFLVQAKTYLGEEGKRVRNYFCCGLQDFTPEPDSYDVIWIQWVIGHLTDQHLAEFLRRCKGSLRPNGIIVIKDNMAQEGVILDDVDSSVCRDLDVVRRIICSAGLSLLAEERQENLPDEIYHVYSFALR
OvCa metastasis = Primary qHTS assay for Inhibitors of ovarian cancer metastasis using an organotypic tumor microenvironment (TME) model | SKOV3ip1-GFP adhesion/invasion on 3D omental model, fluorescence | Potency, µM (titrated, usually from 45.8 µM), inactives show at the highest dose activity change, negative = inhibition, usual class: inhibitors | hit rate 0.1% among 46,000;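 further: potency means the concentration at half of the fitted maximal effect; plate controls were DMSO wells for no effect and tomatine positive control wells for full effect; nearly all actives have a fitted effect of over 65% in size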
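A 3D layer of primary human omental fibroblasts, mesothelial cells, fibronectin and collagen I, grown 48 hr, received SKOV3ip1-GFP cells in serum-free medium plus compounds at 0.36-46 umol/L. After 2 hr RT and 16 hr 37 C, fixed adherent GFP cells were counted; normalized to DMSO and tomatine.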
DYRK1A inh = Assay for Inhibitors of Dual-Specificity Tyrosine-(Y)-Phosphorylation Regulated Kinase 1A (Kinase-Glo assay) | hit rate 80% among 100 | shares compounds with NTMT1 inh | recombinant DYRK1A, Kinase-Glo ATP depletion luminescence | Potency, µM (highest dose often 76.9 µM), without a hit: top-dose activity change, negative = inhibition, hits mostly inhibitors | AID 2705, 2010
CLK4 inh = Confirmation Assay for Inhibitors of CDC-like Kinase 4 (Kinase-Glo Assay): SAR round 2; AID 493204, 2011; Potency, µM (highest dose often 76.9 µM), for inactives: at the top dose activity, negative = inhibition, hits mostly inhibitors; shares compounds with NTMT1 inh; hit rate 90% among 90; recombinant Clk4, Kinase-Glo ATP luminescence, 4.5 h
Sfp PPTase inh = qHTS Assay for Inhibitos of Bacillus subtilis Sfp phosphopantetheinyl transferase (PPTase): Chemistry Optimization Followup | shares compounds with NTMT1 inh | purified Sfp PPTase enzyme activity, qHTS | Potency, µM (top dose mostly 114 µM), without a hit: at the highest dose activity change, negative = inhibition, most hits filed as inhibitors | hit rate 78% among 230 | AID 540350, 2011
HM489 growth = qHTS for Inhibitos of Bacillus subtilis Sfp phosphopantetheinyl transferase (PPTase): Chemistry Optimization Followup in B. Subtilis HM489. shares compounds with NTMT1 inh. B. subtilis HM489 (acpS-) growth, BacTiter-Glo, 5 h. Potency, µM (doses to about 114 µM), inactives show at the highest dose activity change, negative = inhibition, actives largely listed as inhibitors. hit rate 50% among 220. AID 540353, 2011
Sfp PPTase gel = Gel-Based Assay for Inhibitos of Bacillus subtilis Sfp phosphopantetheinyl transferase (PPTase): Chemistry Optimization Followup | shares compounds with NTMT1 inh | purified Sfp PPTase, gel-based product detection | Potency, µM (titrated, usually from 250 µM), without a hit: at the top dose activity change, negative = inhibition, actives largely listed as inhibitors | hit rate 54% among 220
Sfp gel = qHTS Assay for Inhibitors of Bacillus subtilis Sfp phosphopantetheinyl transferase (PPTase): Gel Based Assay | AID 602362, 2012 | shares compounds with NTMT1 inh | purified Sfp PPTase, gel-based product detection | Potency, µM (series often up to 250 µM), inactives show top-dose activity change, negative = inhibition, usual class: inhibitors | hit rate 90% among 45
Sfp SAR2 = qHTS Assay for Inhibitors of Bacillus subtilis Sfp phosphopantetheinyl transferase (PPTase): SAR Round 2; hit rate 87% among 230; shares compounds with NTMT1 inh; purified Sfp enzyme, PPTase activity, qHTS; Potency, µM (doses to about 57.1 µM), for inactives: at the top dose activity change, negative = inhibition, hits mostly inhibitors
hGST ctr = qHTS Assay for Inhibitors of Bacillus subtilis Sfp phosphopantetheinyl transferase (PPTase): SAR in hGST A1-1; shares compounds with NTMT1 inh; hGST A1-1 enzyme activity counter-screen, qHTS; Potency, µM (series often up to 114 µM), for the others: at the highest dose activity change, negative = inhibition, most hits filed as inhibitors; 55 tested, under 10 active
HSD17B4 inh = Extended Characterization of HPGD Inhibitors: Counterscreen Against HSD17b4; purified HSD17B4, estradiol/NAD+, NADH fluorescence; AID 743187, 2013; hit rate 10% among 230; shares compounds with NTMT1 inh; Potency, µM (series often up to 57.1 µM), for inactives: at the top dose activity change, negative = inhibition, most hits filed as inhibitors
ALDH1A1 counter = Extended Characterization of HPGD Inhibitors: Counterscreen Against ALDH1A1 | shares compounds with NTMT1 inh | recombinant ALDH1A1, NADH fluorescence, propionaldehyde/NAD+ | Potency, µM (doses to about 57.1 µM), inactives show at the top dose activity change, negative = inhibition, most hits filed as inhibitors | hit rate 93% among 230 | AID 743195, 2013
NNMT inh = Counterscreen qHTS for Inhibitors of N-terminal methyltransferase 1 (NTMT1): NNMT MTaseGlo assay | Potency, µM (titrated, usually from 57.1 µM), for inactives: top-dose activity, negative = inhibition, usual class: inhibitors | shares compounds with NTMT1 inh | AID 1645878, 2021 | NNMT MTase-Glo luminescence, SAH detection | hit rate 10% among 120
An asterisk follows results filed as active; i = inactive; ? = inconclusive; . = not tested or not shown; ! = a repeat was not active; [ ] = remark or other dose. Unless noted, the call rests on the fitted dose curve; in most records, active means well fitted curve in the direction sought with a large enough effect; inconclusive means small, poorly fitted or top-dose-only effect, or another doubt; inactive means no such curve, though single readings can be large; an effect the other way counts as inactive or inconclusive.

SMILES	GPR32 ag	FH mod	NTMT1 inh	OvCa metastasis	Sfp PPTase inh	HM489 growth	Sfp PPTase gel	Sfp SAR2	others
C[N+]1(CC2COC(c3ccccc3)(c3ccccc3)O2)CCCCC1 (stereo not drawn)	-16	0%[20.6 µM]	?	.	.	.	.	.	NNMT inh=-18%[28.6 µM]
COc1ccc(OC)c(CNC(=O)c2ccc3c(c2)c(C)c(C)n3Cc2ccc(Cl)cc2)c1	-21	-18%	20%	2%	.	.	.	.
CCN(CC)c1ccc(C(=O)Nc2ccc3nc(N(CC)CC)cc(C)c3c2)cc1	9	-14%	0%	-9%	.	.	.	.
CC(c1ccco1)N(C)c1ncnc2ccc(-c3ccc4c(c3)OCO4)cc12 (stereo not drawn)	.	.	.	.	.	.	.	.	DYRK1A inh=0.26µM*
COc1cccc(OCCCN)c1-c1cc(Nc2cnc(C#N)cn2)n[nH]1	.	4%	8.9µM*	.	.	.	.	.	NNMT inh=-11%
Nc1[nH]nc2nnc(-c3c(-c4ccccc4)nn4ccccc34)cc12	.	2%	8.9µM*	16%	.	.	.	.	NNMT inh=11µM*
CN1CCN(c2ncc3nc(-c4cn(C)c5ccccc45)c(=O)n(Cc4cccs4)c3n2)CC1	.	.	.	.	.	.	.	.	CLK4 inh=-9%
CC(=O)N[C@@H](CC(C)C)C(=O)N[C@@H](CCC(=O)O)C(=O)N[C@@H](CCC(=O)O)C(=O)N[C@@H](CC(=O)O)C(=O)Nc1ccc2c(C(F)(F)F)cc(=O)oc2c1	.	9%	-4%[57.5 µM]	.	.	.	.	.	NNMT inh=-9%
Cc1ccnc(NC(=S)N2CCCN(c3cccc(C(F)(F)F)c3)CC2)c1	.	.	?	.	4.7µM*	7.4µM*	1.3µM*	1.6µM*	Sfp gel=1.9µM*;hGST ctr=?;HSD17B4 inh=-9%;ALDH1A1 counter=1.7µM*
Cc1noc(/C=C/c2ccccc2F)c1S(=O)(=O)N1CCC(C(=O)NCc2ccco2)CC1	-22	-1%	-23%	-7%	.	.	.	.
COc1ccnc(NC(=S)N2CCN(c3ccc(Cl)cc3Cl)CC2)c1	.	.	?	.	3µM*	13µM*	7.9µM*	0.46µM*	Sfp gel=3.4µM*;hGST ctr=4%;HSD17B4 inh=-6%;ALDH1A1 counter=4.3µM*
COc1ccc2c(c1)c(CC(=O)Nc1c(C)cccc1C)c(C)n2C(=O)c1ccc(Cl)cc1	15	-1%	0%	i	.	.	.	.
COc1ccc(C)cc1NC(=O)Cn1nc(N2CCN(c3ccccc3OC)CC2)ccc1=O	3	-19%	-2%	1%	.	.	.	.
FC(F)(F)c1cccc(N2CCN(C(=S)Nc3cc4ccccc4cn3)CC2)c1	.	.	.	.	47µM*	-1%	16µM*	13µM*	HSD17B4 inh=24µM*;ALDH1A1 counter=15µM*
CN(CCCNC(=O)c1ccc2nc3c(c(Cl)c2c1)CCCC3)Cc1ccccc1	.	-3%	?	.	.	.	.	.
CCCNc1ccc2ncc(-c3ccc4[nH]ncc4c3)n2n1	.	-9%	28µM*	.	.	.	.	.	NNMT inh=14µM*
S=C(Nc1cc(Cl)ccn1)N1CCN(c2cccc(Cl)c2Cl)CC1	.	.	?	.	4.1µM*	.	.	16µM*	hGST ctr=-6%;HSD17B4 inh=-13%;ALDH1A1 counter=6.8µM*
CCn1c(CN2CCCCC2)nc2cc(NC(=O)COc3ccc([N+](=O)[O-])cc3)ccc21	8	6%	-4%	0%	.	.	.	.
COc1ccccc1NC(=O)Nc1ccc2ccccc2c1	.	?	-9%[57.5 µM]	.	.	.	.	.	NNMT inh=-14%
Cc1ccnc(NC(=S)N2CCN(c3cccc(C(F)(F)F)c3)CC2)c1	.	.	.	.	4.7µM*	12µM*	0.32µM*!	0.65µM*	Sfp gel=4.3µM*;hGST ctr=-3%;HSD17B4 inh=-25%;ALDH1A1 counter=7.6µM*
Cc1nc(CNc2ncnc3ccc(-c4sc(C)nc4C)cc23)cs1	.	.	?	.	.	.	.	.	DYRK1A inh=8.2µM*
